In ChEMBL document CHEMBL1961873, “Compounds: GSK PKIS; Assays: Nanosyn kinase panel” (2012):

What was measured:
[1] = system: Proto-oncogene tyrosine-protein kinase receptor Ret (Homo sapiens), P07949 [Y791F]; settings: at 1 µM
[2] = target: Macrophage-stimulating protein receptor (Homo sapiens) (UniProt Q04912); settings: at 0.1 µM
[3] = target: Macrophage-stimulating protein receptor (Homo sapiens) (UniProt Q04912); settings: at 1 µM
[4] = target: Proto-oncogene tyrosine-protein kinase ROS (Homo sapiens) (UniProt P08922); settings: at 0.1 µM
Chain of Proto-oncogene tyrosine-protein kinase ROS (Homo sapiens) (P08922 whole entry): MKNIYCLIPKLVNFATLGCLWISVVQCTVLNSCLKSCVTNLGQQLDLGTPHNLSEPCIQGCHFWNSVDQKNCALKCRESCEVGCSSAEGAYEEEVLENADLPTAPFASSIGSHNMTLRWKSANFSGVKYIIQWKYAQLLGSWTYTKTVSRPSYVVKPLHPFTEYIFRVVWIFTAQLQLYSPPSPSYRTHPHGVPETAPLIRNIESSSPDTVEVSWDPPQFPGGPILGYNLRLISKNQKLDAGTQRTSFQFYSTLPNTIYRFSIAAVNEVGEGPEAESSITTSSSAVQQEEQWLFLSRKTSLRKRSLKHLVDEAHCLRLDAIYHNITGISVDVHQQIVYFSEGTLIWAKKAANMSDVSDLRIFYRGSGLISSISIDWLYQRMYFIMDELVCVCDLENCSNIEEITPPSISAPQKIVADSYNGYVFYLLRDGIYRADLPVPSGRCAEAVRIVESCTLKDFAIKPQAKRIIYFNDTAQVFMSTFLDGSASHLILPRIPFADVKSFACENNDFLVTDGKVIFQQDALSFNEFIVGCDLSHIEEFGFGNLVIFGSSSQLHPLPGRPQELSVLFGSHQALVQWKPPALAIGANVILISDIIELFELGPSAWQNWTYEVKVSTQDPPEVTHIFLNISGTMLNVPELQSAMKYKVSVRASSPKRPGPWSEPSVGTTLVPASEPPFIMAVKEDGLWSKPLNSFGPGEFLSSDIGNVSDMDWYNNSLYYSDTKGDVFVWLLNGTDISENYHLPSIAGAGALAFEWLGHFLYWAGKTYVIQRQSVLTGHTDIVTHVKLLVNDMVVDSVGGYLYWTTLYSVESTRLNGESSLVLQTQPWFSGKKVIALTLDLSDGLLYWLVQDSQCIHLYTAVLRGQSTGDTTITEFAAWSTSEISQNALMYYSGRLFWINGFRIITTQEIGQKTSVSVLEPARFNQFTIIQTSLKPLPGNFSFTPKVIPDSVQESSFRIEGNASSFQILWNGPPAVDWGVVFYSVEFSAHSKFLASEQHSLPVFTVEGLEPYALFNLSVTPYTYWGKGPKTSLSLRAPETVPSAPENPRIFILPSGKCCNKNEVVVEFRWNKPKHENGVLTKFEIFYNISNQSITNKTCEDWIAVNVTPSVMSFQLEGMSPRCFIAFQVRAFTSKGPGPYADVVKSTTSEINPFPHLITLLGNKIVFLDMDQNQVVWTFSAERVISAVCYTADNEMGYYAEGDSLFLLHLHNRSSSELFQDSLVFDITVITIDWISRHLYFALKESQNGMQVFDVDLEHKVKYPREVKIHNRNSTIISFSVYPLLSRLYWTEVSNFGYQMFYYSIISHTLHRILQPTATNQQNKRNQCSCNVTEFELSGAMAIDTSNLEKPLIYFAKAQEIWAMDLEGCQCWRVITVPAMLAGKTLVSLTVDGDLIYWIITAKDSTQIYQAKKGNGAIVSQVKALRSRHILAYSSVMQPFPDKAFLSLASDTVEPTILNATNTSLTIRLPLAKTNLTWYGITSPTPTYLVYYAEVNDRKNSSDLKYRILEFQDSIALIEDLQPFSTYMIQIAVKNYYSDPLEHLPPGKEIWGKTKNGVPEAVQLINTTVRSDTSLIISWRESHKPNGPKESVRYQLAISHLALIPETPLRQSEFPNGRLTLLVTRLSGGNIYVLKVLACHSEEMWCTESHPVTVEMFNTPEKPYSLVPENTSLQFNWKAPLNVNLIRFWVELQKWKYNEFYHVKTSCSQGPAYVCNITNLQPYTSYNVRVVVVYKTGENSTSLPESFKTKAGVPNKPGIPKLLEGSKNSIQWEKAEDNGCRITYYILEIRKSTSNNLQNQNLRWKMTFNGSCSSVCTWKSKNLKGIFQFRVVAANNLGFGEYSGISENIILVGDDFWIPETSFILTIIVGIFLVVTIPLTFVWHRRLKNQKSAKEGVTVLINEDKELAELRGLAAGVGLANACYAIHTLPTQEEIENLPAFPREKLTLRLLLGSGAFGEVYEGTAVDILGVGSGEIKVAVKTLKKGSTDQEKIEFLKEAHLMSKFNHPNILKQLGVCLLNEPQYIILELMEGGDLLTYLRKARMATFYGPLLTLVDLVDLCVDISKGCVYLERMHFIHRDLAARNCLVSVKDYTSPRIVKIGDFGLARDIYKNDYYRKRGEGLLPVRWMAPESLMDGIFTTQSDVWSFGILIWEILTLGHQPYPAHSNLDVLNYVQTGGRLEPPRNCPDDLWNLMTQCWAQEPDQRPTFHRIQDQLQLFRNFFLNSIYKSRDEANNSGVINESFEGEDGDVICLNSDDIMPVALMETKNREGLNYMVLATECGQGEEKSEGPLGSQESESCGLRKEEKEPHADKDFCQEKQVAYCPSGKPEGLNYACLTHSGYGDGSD

[5] = target: Proto-oncogene tyrosine-protein kinase ROS (Homo sapiens) (UniProt P08922); settings: at 1 µM
[6] = target: Proto-oncogene tyrosine-protein kinase Src (Homo sapiens) (UniProt P12931); settings: at 0.1 µM
[7] = target: Proto-oncogene tyrosine-protein kinase Src (Homo sapiens) (UniProt P12931); settings: at 1 µM
[8] = target: Tyrosine-protein kinase Srms (Homo sapiens) (UniProt Q9H3Y6); settings: at 0.1 µM
Chain of Tyrosine-protein kinase Srms (Homo sapiens) (Q9H3Y6 whole entry): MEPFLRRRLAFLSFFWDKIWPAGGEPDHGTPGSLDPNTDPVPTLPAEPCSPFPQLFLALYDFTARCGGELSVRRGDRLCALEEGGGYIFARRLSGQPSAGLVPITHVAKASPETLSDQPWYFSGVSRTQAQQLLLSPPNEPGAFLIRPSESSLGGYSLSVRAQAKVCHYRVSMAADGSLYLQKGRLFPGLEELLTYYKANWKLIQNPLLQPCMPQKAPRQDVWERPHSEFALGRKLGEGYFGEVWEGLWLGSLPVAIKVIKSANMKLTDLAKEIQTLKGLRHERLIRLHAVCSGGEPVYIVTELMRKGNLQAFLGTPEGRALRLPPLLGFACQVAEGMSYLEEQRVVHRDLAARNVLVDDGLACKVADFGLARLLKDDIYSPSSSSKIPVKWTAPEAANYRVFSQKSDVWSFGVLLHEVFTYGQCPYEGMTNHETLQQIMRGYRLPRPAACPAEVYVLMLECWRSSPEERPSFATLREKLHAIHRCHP

[9] = target: Tyrosine-protein kinase Srms (Homo sapiens) (UniProt Q9H3Y6); settings: at 1 µM
[10] = target: Tyrosine-protein kinase SYK (Homo sapiens) (UniProt P43405); settings: at 0.1 µM
[11] = target: Tyrosine-protein kinase SYK (Homo sapiens) (UniProt P43405); settings: at 1 µM
[12] = target: T1, Tyrosine-protein kinase Tec (Homo sapiens) (UniProt P42680); settings: at 0.1 µM
T1 sequence (whole entry): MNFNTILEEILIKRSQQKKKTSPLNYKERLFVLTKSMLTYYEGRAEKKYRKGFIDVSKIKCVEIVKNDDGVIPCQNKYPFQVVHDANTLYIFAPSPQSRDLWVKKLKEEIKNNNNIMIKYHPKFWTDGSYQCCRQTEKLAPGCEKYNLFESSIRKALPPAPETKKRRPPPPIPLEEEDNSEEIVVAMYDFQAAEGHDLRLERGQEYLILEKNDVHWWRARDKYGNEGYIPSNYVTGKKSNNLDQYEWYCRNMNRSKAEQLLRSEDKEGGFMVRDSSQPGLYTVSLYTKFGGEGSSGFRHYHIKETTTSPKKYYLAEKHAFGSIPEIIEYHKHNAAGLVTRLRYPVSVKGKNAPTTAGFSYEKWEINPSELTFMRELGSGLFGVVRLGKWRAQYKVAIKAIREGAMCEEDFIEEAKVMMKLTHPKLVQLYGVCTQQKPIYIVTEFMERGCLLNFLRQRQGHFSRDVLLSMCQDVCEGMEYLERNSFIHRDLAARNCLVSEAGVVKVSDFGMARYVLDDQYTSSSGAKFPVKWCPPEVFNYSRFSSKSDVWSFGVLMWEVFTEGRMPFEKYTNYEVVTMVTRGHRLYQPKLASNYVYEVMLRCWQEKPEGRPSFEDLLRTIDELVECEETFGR

[13] = target: T1, Tyrosine-protein kinase Tec (Homo sapiens); settings: at 1 µM
[14] = target: Angiopoietin-1 receptor (Homo sapiens) (UniProt Q02763); settings: at 0.1 µM
Chain of Angiopoietin-1 receptor (Homo sapiens) (Q02763 whole entry): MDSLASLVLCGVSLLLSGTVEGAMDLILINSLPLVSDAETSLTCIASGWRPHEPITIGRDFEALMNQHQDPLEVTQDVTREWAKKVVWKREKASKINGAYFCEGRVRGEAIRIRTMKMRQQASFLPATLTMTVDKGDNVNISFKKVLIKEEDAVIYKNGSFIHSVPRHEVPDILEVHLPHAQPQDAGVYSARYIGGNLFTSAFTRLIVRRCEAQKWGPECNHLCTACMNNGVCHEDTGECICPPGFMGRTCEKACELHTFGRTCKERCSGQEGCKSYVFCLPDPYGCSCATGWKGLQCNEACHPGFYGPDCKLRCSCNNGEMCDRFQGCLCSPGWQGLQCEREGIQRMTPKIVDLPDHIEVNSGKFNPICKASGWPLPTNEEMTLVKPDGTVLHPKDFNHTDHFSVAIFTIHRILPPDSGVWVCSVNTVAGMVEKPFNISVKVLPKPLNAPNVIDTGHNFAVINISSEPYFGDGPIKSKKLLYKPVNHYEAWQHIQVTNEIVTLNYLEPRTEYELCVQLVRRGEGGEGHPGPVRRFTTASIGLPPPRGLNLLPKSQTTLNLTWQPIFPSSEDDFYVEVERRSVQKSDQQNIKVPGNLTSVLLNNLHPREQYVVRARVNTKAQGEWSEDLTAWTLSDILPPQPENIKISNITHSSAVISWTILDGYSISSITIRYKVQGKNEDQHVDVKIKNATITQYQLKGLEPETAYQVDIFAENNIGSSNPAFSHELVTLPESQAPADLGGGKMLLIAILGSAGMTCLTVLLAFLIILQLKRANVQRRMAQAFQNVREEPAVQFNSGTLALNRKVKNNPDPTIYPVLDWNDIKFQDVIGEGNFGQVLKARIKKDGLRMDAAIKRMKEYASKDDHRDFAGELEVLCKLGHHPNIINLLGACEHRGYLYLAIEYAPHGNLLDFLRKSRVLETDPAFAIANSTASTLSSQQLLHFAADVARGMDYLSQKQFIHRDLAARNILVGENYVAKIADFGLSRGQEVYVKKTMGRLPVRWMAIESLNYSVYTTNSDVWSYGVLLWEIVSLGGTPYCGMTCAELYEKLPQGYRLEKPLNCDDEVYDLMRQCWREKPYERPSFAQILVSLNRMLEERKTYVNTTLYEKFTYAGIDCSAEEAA

[15] = target: Angiopoietin-1 receptor (Homo sapiens) (UniProt Q02763); settings: at 1 µM
[16] = target: T2, Non-receptor tyrosine-protein kinase TNK1 (Homo sapiens) (UniProt Q13470); settings: at 0.1 µM
T2 sequence (whole entry): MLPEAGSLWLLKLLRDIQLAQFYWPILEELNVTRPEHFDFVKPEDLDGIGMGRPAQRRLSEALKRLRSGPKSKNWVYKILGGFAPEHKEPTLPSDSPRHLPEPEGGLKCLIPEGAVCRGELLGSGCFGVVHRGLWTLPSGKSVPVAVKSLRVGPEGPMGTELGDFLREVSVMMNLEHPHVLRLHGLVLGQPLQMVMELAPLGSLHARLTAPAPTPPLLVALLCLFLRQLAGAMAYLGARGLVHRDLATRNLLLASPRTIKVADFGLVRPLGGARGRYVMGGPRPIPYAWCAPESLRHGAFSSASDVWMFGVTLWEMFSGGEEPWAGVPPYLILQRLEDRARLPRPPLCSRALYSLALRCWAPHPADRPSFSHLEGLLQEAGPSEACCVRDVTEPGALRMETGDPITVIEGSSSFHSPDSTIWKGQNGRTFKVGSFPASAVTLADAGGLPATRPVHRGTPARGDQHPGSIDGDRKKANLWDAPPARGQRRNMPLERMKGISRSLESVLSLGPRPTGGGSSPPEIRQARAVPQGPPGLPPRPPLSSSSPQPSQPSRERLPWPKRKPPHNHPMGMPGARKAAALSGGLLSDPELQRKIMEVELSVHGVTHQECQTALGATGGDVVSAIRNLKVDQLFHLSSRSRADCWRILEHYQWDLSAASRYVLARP

[17] = target: T2, Non-receptor tyrosine-protein kinase TNK1 (Homo sapiens); settings: at 1 µM
[18] = target: Activated CDC42 kinase 1 (Homo sapiens) (UniProt Q07912); settings: at 0.1 µM
[19] = target: Activated CDC42 kinase 1 (Homo sapiens) (UniProt Q07912); settings: at 1 µM
[20] = target: High affinity nerve growth factor receptor (Homo sapiens) (UniProt P04629); settings: at 0.1 µM;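 further: each value is a mean of replicate percent inhibition readings against TRKA kinase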
Chain of High affinity nerve growth factor receptor (Homo sapiens) (P04629 33-796 limits assumed): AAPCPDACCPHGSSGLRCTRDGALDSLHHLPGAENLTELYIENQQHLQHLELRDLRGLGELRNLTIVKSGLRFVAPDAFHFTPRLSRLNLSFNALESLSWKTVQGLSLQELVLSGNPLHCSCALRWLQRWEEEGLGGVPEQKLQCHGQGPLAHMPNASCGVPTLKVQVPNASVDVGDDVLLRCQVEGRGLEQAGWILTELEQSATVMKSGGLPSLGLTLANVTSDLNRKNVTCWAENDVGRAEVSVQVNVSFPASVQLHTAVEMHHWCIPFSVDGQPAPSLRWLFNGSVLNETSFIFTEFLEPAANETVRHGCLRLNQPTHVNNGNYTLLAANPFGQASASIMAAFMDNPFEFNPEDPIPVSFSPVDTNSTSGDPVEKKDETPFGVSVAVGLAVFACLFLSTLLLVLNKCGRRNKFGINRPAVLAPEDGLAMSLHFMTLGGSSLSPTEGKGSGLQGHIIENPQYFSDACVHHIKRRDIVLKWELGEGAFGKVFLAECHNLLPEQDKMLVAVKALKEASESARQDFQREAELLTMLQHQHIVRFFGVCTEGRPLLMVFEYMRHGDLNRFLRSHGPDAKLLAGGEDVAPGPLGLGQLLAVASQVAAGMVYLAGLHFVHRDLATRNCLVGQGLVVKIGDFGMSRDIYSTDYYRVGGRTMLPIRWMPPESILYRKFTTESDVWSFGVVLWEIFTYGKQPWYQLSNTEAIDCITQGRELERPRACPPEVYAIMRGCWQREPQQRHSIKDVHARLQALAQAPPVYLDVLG

Structure (SMILES) | inhibition [1] [%] | inhibition [2] [%] | inhibition [3] [%] | inhibition [4] [%] | inhibition [5] [%] | inhibition [6] [%] | inhibition [7] [%] | inhibition [8] [%] | inhibition [9] [%] | inhibition [10] [%] | inhibition [11] [%] | inhibition [12] [%] | inhibition [13] [%] | inhibition [14] [%] | inhibition [15] [%] | inhibition [16] [%] | inhibition [17] [%] | inhibition [18] [%] | inhibition [19] [%] | inhibition [20] [%]
COc1ccc2ncnc(Nc3ccc(OCc4ccccc4)cc3)c2c1 | 11.5 | 2.03 | 4.46 | 1.06 | 3.14 | 2.84 | 8.82 | -1.19 | 0.6 | -3.74 | -1.05 | 2.8 | 4.49 | 2.79 | 5.45 | 2.34 | 12.3 | 0.68 | 1.66 | 0.33
[O-][S+]1CCN(Cc2ccc(-c3ccc4ncnc(Nc5ccc(OCc6ccccc6)c(Cl)c5)c4c3)o2)CC1 | 5.41 | 1.76 | 1.89 | 2.65 | 3.8 | 1.76 | 6.34 | -2.27 | -2 | 1.18 | 0 | -0.94 | 1.06 | 0.37 | 1.08 | -0.33 | 9.61 | 0.09 | -0.42 | 1.88
Cc1ccc(NC(=O)CC2CC2)cc1-c1ccc(C(=O)NCC2CC2)cc1 | 28.8 | -0.78 | 1.45 | 4.69 | 8.56 | 4.43 | 8.28 | 0.3 | 5.61 | -2.32 | 0.5 | 5.07 | 8.67 | 2.75 | 6.74 | 2.27 | 10.1 | 0.82 | 3.94 | 3.3
Cc1nc(-c2ccccc2)n2nc(NCCCN3CCOCC3)ncc12 | 4.86 | 2.7 | -3.01 | 4.45 | 2.41 | 6.46 | 6.81 | 2.65 | 2.27 | 1.44 | 3.52 | 2.69 | 3.32 | 4.19 | 5.74 | 1.98 | 2.53 | 0.58 | 1.15 | 0.31
Cc1ccc(C(=O)NC2CC2)cc1-c1ccc2[nH]ncc2c1 | -0.71 | -3.31 | -6.03 | 0.92 | 1.49 | -6.61 | -7.08 | -1.77 | 0.94 | -1.71 | -0.05 | -3.67 | -3.15 | 0.34 | 3.3 | -1.01 | 4.02 | -0.76 | 2.48 | 1.88
Cc1cc(Cl)cc2c1NC(=O)C2=NNc1ccc(S(N)(=O)=O)cc1 | 11 | 0.92 | 0.34 | 2.22 | 3.14 | 5.04 | 5.85 | -1.17 | -2.07 | -4.26 | 0.95 | 2.23 | 1.43 | 2.08 | 2.32 | -0.6 | 7.55 | 0.54 | 1.92 | -1.82
CCS(=O)(=O)c1ccc(OC)c(Nc2nccc(N(C)c3ccc4c(C)n[nH]c4c3)n2)c1 | 80.2 | 2.28 | 11.8 | 12.1 | 51.3 | 42.5 | 81.2 | 11.4 | 50.3 | -1.92 | -6.17 | 4.3 | 27 | 6.69 | 46.3 | 40 | 82.5 | 2.32 | 22.8 | 2.86
Cc1ccc2c(c1)/C(=N/Nc1ccc(S(N)(=O)=O)cc1)C(=O)N2 | 18.2 | -3.95 | -1.57 | 2.42 | 4.27 | 0.59 | 6.44 | -1.38 | -2.68 | 2.17 | -2.83 | 1.52 | 4.33 | -0.15 | 2.63 | -2.23 | 3.63 | -0.48 | -0.62 | -1.8
C[C@@H](Oc1cc(-n2cnc3ccc(OCC4CCN(C)CC4)cc32)sc1C(N)=O)c1ccccc1C(F)(F)F | 18.4 | -0.38 | 9.36 | 0.2 | 7.21 | -1.27 | 21.3 | 1.72 | 2.5 | 0.48 | 0.25 | -1.52 | -0.1 | 5.78 | 32.4 | 3.21 | 30.3 | 5.42 | 46.1 | -0.37
CS(=O)(=O)Nc1cccc(-c2ccc3c(NC(=O)C4CC4)n[nH]c3c2)c1 | -0.36 | -6.3 | -6.45 | 3.6 | 2.79 | 1.2 | 4.09 | 1.35 | -2.43 | -1.34 | 0.89 | 2.55 | 3.97 | 1.52 | 7.04 | 2.45 | -6.75 | -0.85 | -2.06 | -1.92
NS(=O)(=O)c1cccc(-c2cc3ccncc3cc2OCc2ccccc2)c1 | 18 | 3.72 | -2.44 | 10.8 | 17.1 | 5.87 | 11.2 | -1.16 | -2.93 | -6.65 | -1.17 | 5.34 | 8.79 | 4.31 | 7.65 | 1.24 | 4.7 | 0.71 | 1.65 | 1.41
COc1cccc(-n2nc(C)c3c(N/N=C(\C)c4ccncc4)ncnc32)c1 | 5.78 | -3.77 | -0.1 | 2.71 | 4.49 | 2.45 | 3.26 | 0.84 | 2.72 | 1.37 | 2.38 | 1.82 | 3.53 | 0.73 | 2.25 | -1.41 | 0.13 | -0.22 | 0.84 | 0.99
COC(=O)c1ccc2c(c1)C(=Cc1cc(Br)c(O)c(Br)c1)C(=O)N2 | 21.5 | 1.56 | 3.36 | 6.38 | 9.41 | 8.74 | 19.6 | 30.9 | 75.9 | 0.74 | -1.69 | 9.11 | 7.75 | 3.09 | 3.01 | 25.5 | 70.2 | 0.88 | 8.96 | 2.4
COc1ccc(-c2nn3ncccc3c2-c2ccnc(Nc3cccc(C(F)(F)F)c3)n2)cc1 | 6.6 | 0.53 | -3.48 | 2.58 | 4.13 | 6.2 | 10 | -1.6 | 1.75 | -1.06 | -2.11 | 1.14 | 4.73 | 2.11 | 9.2 | 7.47 | 9.47 | 0.73 | 0.85 | 1.79
OCc1ccc(-c2nc(-c3ccccn3)c(-c3ccc4c(c3)OCO4)[nH]2)cc1 | 6.59 | -1.95 | -0.55 | 6.84 | 8.11 | -0.99 | 10.6 | 0.43 | -1.19 | -7.53 | -0.31 | 7.61 | 11.1 | 2.48 | 6.23 | 5.37 | -4.68 | 1.72 | 2.78 | 3.27
COc1cccc(-n2ncc3c(N/N=C/c4ccc(C)cc4)ncnc32)c1 | 13.9 | 2.1 | 9.64 | 14.2 | 38.4 | 14.2 | 32.9 | -2.37 | -0.01 | 0.52 | 0.76 | 6.46 | 5.78 | 4.38 | 5.1 | 4.86 | 9.73 | 0.47 | 5.39 | 9.62
